Bioassay records (PubChem BioAssay)
AID504770 – growth inhibitors of E. coli YBA685 in a screen for V. cholerae RctB (chromosome II replication) inhibitors; E. coli YBA685 rctB-dependent plasmid, OD600 growth, 3 h; stronger effect = lower value; z-score (no concentration beside the values); 130,000 compounds, 0.27% hits; in the data active = z-score below about -2, passing the limit was not always enough
PV pol inh – inhibitors of poliovirus RNA polymerase binding and polymerization; % elongation, % (compound at 16.7 µg/mL); poliovirus polymerase elongation, fluorescence polarization; stronger effect = lower value; 150,000 compounds, 0.66% hits; P03300; in the data active = % elongation below about 90%
Mtb MbtI inh – inhibitors of Mycobacterium tuberculosis siderophore enzyme MbtI | P9WFX0 | purified MbtI enzyme, fluorescence intensity read-out | 100,000 compounds, 0.89% hits | inhibition, % (concentration not given with the values); in the data active = inhibition mostly above about 56%, no sharp cut-off; inactive = mostly below about 77%
MenB inh – blocks the Mycobacterium tuberculosis MenB enzyme; P9WNP5; 100,000 compounds, 0.43% hits; inhibition, % (concentration not given with the values); AID 540299; MenB enzyme assay, absorbance read-out; in the data active = inhibition above about 21%, passing the limit was not always enough
Target sequence (P9WNP5 whole entry, looked up): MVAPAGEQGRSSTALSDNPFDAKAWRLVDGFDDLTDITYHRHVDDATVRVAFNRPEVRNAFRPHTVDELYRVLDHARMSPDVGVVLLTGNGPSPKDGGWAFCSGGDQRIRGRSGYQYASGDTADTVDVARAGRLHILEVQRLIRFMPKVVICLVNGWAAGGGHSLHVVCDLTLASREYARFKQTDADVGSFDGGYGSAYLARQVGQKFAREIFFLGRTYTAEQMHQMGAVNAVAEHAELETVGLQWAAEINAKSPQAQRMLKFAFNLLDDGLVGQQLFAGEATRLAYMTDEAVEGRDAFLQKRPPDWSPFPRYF
Of the large screens only hits and unclear results are named; the others gave an inactive call; ! = not active in a repeat. Most compounds without a hit are left out; they make up all but 1.4% or so of the library.

CCCC(C(=O)O)c1ccccc1 (configuration not stated)	none (no result: MenB inh)
c1ccc(-c2nnc3n2N=C(c2cccs2)CS3)cc1	none
COc1cc2cc3c4c(cc(OC)c(OC)c4c2cc1OC)CCN3C	PV pol inh 18.0 (no result: Mtb MbtI inh)
COc1cc(C=C(C#N)C#N)ccc1O	Mtb MbtI inh 59
CCC(C(=O)N1CCCC1)n1nc(C)c2sc3ccccc3c2c1=O (configuration not stated)	none
COc1cccc(-c2csc(-c3c(N)c(C(=O)c4ccc5c(c4)OCO5)n4ccccc34)n2)c1	PV pol inh 76 (no result: AID504770, Mtb MbtI inh, MenB inh)
COc1ccc(NC(=O)CSc2nnc(N)s2)cc1	none (no result: AID504770, Mtb MbtI inh, MenB inh)
O=S(=O)(c1ccc(N2CCC(CNc3nc4ccccc4s3)CC2)cc1)N1CCOCC1	MenB inh 39.1
CN(/C=C1\CCCCC1=O)C1CCCCC1	none
c1ccc(C2OCc3nonc3CO2)cc1	none (no result: Mtb MbtI inh)
COc1ccccc1/C=C1/SC(=S)NC1=O	none (no result: MenB inh)
O=C1c2ccccc2CC1Sc1nnc(-c2ccco2)c(-c2ccco2)n1 (configuration not stated)	Mtb MbtI inh 97
CN(c1ccccc1)S(=O)(=O)c1ccc(Cl)cc1	none (no result: Mtb MbtI inh)
Cc1ccc(C(=O)CBr)cc1C	Mtb MbtI inh 88 (no result: MenB inh)
CCN(CC)CCNc1nc2c(c(=O)n(C)c(=O)n2C)n1CCc1ccccc1	MenB inh 23
Cc1cc(N2CCN(C)CC2)ncn1	none (no result: PV pol inh, Mtb MbtI inh, MenB inh)
Cc1ccc(CSc2nc(N)cc(N)n2)cc1	MenB inh 36
COCCNC(=S)N1CCn2c1nc1ccccc12	Mtb MbtI inh 84.5
O=C1CN(C(=O)C2CCCC2)C(c2ccc(F)cc2)c2cc(F)ccc2N1 (configuration not stated)	none (no result: PV pol inh, Mtb MbtI inh, MenB inh)
O=C(Cn1c(=O)c(CNc2ccccc2)cc2cc3c(cc21)OCCO3)Nc1ccccc1Cl	PV pol inh 51 (no result: AID504770, Mtb MbtI inh, MenB inh)
CC1CN(Cn2c(=S)oc3ccccc32)CC(C)O1 (configuration not stated)	PV pol inh 90.0
C=CCN1C(=O)NC(=O)/C(=C/C=C/c2ccccc2)C1=O	none
CN1C(C(=O)c2ccccc2)=C(N2CCOCC2)c2ccccc2S1(=O)=O	none
CCNC(=S)Nc1ccccc1	none
O=C(CCCc1ccccc1)OCn1nnc2ccccc2c1=O	none
CCN(C(=O)c1cccc2c1SCCC2=O)c1ccccc1F	none
O=C(NCC1(c2ccccc2)CCOCC1)c1ccco1	none (no result: PV pol inh, MenB inh)
CCC(C)c1ccc(C2=Nn3c(nnc3C(C)C)SC2)cc1 (configuration not stated)	PV pol inh 74
COc1ccc(C2C(C#N)=C(N)OC3=C2C(=O)CCC3)cc1 (configuration not stated)	none
S=c1sscc1-c1ccccc1	PV pol inh 53 (no result: Mtb MbtI inh)
O=C1C(O)=C(O)C(=O)C(O)=C1O	PV pol inh 97.0!
N#Cc1cccc(NC(=S)NC(=O)c2cccs2)c1	none
CCNc1nc(C)nc2sc(CC)cc12	MenB inh 31.7 (no result: Mtb MbtI inh)
Cc1ccc(S(=O)(=O)N(C)c2nc3ccccc3nc2SCC#N)cc1	Mtb MbtI inh 98
CC(c1nc2ccccc2c(=O)[nH]1)N1CCN(Cc2ccc(Cl)s2)CC1 (configuration not stated)	PV pol inh -3.0
Cc1ccc(NNC(=S)NC(=O)C2CC2)c(C)c1	Mtb MbtI inh 95
CC1CN(Cn2nc(C(=O)O)c3ccccc32)CC(C)O1 (configuration not stated)	none
O=C(C1=Cc2sc3c(c2CS1)CCCC3)N1CCC2(CC1)OCCO2	Mtb MbtI inh 95.1
NC(=O)c1c(NC(=O)c2noc3c2CCCC3)sc2c1CCCC2	PV pol inh 69 (no result: AID504770, Mtb MbtI inh, MenB inh)
O=c1[nH][nH]c(=S)n1C1CCCCC1	Mtb MbtI inh 57
Brc1ccc(NCc2ccco2)cc1	none
Cc1c(C#N)c(NC(=O)c2ccc(Cl)cc2)n(Cc2cccnc2)c1C	none (no result: PV pol inh, Mtb MbtI inh, MenB inh)
O=C1OC(c2ccccc2)OC(=O)C1=Cc1cccs1 (configuration not stated)	Mtb MbtI inh 65.0
O=C(COc1ccc(Cl)cc1Cl)NO	AID504770 -5.45 (no result: PV pol inh, Mtb MbtI inh, MenB inh)
COC(=O)c1sc(=S)n(-c2cccc(OC)c2)c1N	Mtb MbtI inh 95.6
CC(C)c1ccc(-n2c(=O)[nH]c3ccccc3c2=O)cc1	PV pol inh 73
NS(=O)(=O)c1ccc(N2C(=O)CSC2=S)cc1	Mtb MbtI inh 57
O=C(c1cc2c(s1)CCCCCC2)N1CCC2(CC1)OCCO2	none
